Bioassay records (PubChem BioAssay)
Shown are actives, neighbours in structure and some others; about 4.1% of the full set was active somewhere.
DAX1 inh-1 – DAX1 (NR0B1) inhibitors, primary screen, cell-based, HEK293, Gal4-DAX1, luciferase luminescence. Nuclear receptor subfamily 0 group B member 1 (Homo sapiens), P51843. HEK293 Gal4-DAX1 luciferase reporter. inhibition, % at 6.75 µM. hit rate 0.99% among 340,000. AID 504766, 2011;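 active = inhibition above the mean over all tested compounds plus 3 SD, cut at about 4.2% in these data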;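 also: inhibition shows as a rise in luminescence from relieved DAX1 repression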
hgDAF12 agonist – H. glycines DAF-12 receptor agonists, primary screen, cell-based, luminescence, HEK293, GAL4 fusion, UAS-luciferase | HEK293 GAL4-hgDAF12 UAS-luciferase reporter, agonist luminescence; normalized to butyrate control | activation, % at 6.8 µM | hit rate 1.8% among 370,000;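 active = activation above a cutoff set at the mean of all screened compounds plus 3 SD, cut at about 10% in these data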
DAX1 inh-2 – DAX1 (NR0B1) inhibitors on StAR promoter, primary screen, cell-based, luminescence, SF-1 (NR5A1), full-length DAX-1; HEK293T StAR-luciferase reporter, SF-1/DAX-1 repression relief; inhibition, % at 6.8 µM; hit rate 1.1% among 370,000;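 active = inhibition above the mean over all tested compounds plus 3 SD, cut at about 3.6% in these data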;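 also: higher inhibition means more luminescence from relief of DAX-1 repression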
hcDAF12 agonist – H. contortus DAF-12 nuclear receptor activators, primary screen, cell-based, luminescence, HEK293, lit1-tk-luc reporter. HEK293 hcDAF-12 lit1-tk-luc reporter; 0% DMSO, 100% Δ7-dafachronic acid. activation, % at 6.8 µM. hit rate 1.4% among 370,000. AID 652067, 2013;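 active = activation above the mean of all tested compounds plus 3 SD, cut at about 5.5% in these data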
ssDAF12 agonist – S. stercoralis DAF-12 nuclear receptor activators, primary screen, cell-based, luminescence, HEK293, GRIP1 co-expression, lit1-tk-luc | Nuclear hormone receptor DAF-12 (Strongyloides stercoralis) | activation, % at 6.8 µM | AID 652126, 2013 | HEK293 ssDAF-12/GRIP1 lit1-tk-luc reporter; % of 3 µM dafachronic acid response | hit rate 1% among 370,000;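 active = activation above the mean over all tested compounds plus 3 SD, cut at about 0.9% in these data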
LXRb hcDAF ctr – LXR agonists, Gal4 luciferase reporter, confirmation, counter-screen for hcDAF-12 agonist project, cell-based, luminescence, HEK293, H. contortus campaign; shares compounds with hcDAF12 agonist; HEK293 Gal4-LXR tk-luc reporter, 24 h; normalized: DMSO 0%, positive control 100%; activation, % at 6.8 µM; 3,400 tested, under 10 active; AID 743027, 2013;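 active = mean percent activation of the reporter above a cutoff set as the average over tested compounds plus their standard deviation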
Target sequence (P55055 whole entry, looked up, the tested form may be a part): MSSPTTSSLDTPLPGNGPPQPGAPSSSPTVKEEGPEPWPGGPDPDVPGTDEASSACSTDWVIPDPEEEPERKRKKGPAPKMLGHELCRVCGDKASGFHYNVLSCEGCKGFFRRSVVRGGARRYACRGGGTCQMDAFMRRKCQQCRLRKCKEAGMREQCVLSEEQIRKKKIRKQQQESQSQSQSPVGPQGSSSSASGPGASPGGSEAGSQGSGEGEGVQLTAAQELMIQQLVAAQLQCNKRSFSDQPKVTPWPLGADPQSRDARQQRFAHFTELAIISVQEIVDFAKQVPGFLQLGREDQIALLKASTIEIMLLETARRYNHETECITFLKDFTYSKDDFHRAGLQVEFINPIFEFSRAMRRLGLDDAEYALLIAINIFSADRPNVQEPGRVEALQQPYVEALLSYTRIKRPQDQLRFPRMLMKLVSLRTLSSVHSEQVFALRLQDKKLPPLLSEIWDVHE
hcDAF12 conf – H. contortus DAF-12 receptor agonists, confirmation, cell-based, luminescence, HEK293, lit1-tk-luc, triplicate | shares compounds with hcDAF12 agonist | HEK293 hcDAF-12 lit1-tk-luc reporter; % of Δ7-dafachronic acid response | activation, % at 6.8 µM | hit rate 61% among 3,400 | AID 743032, 2013;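 active = mean activation across triplicate tests above the threshold derived from the earlier primary screen, cut at about 5.5% in these data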
Each line names hits and unclear results; the compound was inactive in the other large screens (follow-up assays come after a bar, where shown).

O=C(c1ccc2c(c1)OCO2)N1CCc2ccccc21	hcDAF12 agonist 7.1, ssDAF12 agonist 1.1 | LXRb hcDAF ctr inactive | hcDAF12 conf inactive
O=C(Nc1ccccc1N1CCCC1)c1cc2ccccc2o1	hgDAF12 agonist 12, hcDAF12 agonist 7.5, ssDAF12 agonist 1.9 | LXRb hcDAF ctr inactive | hcDAF12 conf 6.7
CC(COc1ccc(C#N)cc1F)CN1CCC(C(O)(c2ccccc2)c2ccccc2)CC1 (stereo not given)	none (no result: DAX1 inh-1)
Cc1cc(N)n(-c2ccc([N+](=O)[O-])cc2)n1	none
O=C1c2ccccc2S(=O)(=O)N1CC1CC(c2ccccc2)=NO1 (stereo not given)	none
O=S(=O)(NNc1ncc(C(F)(F)F)cc1Cl)c1ccc(F)cc1F	none
O=C(Nc1ccc(S(=O)(=O)Nc2nccs2)cc1)c1c(F)c(F)c(F)c(F)c1F	none
O=C(NCC(c1ccco1)N1CCOCC1)c1ccc([N+](=O)[O-])cc1 (stereo not given)	none
Cc1cccc(Nc2nc(-c3cccs3)cs2)n1	DAX1 inh-1 4.7, hgDAF12 agonist 17, hcDAF12 agonist 20, ssDAF12 agonist 4.0 | LXRb hcDAF ctr inactive | hcDAF12 conf 17
COC(=O)c1sc(-c2ccc(C(C)(C)C)cc2)cc1NC(=O)c1ccccc1C(=O)O	hgDAF12 agonist 12.1, hcDAF12 agonist 6.8, ssDAF12 agonist 1.5 | LXRb hcDAF ctr inactive | hcDAF12 conf inactive
CCC/C=C/c1ccc(CN2C(C)C(=O)N(Cc3cn(CC4CCCCC4)nn3)CCS2(=O)=O)cc1 (stereo not given)	none
CCc1ccc(-c2nc(-c3ccncc3)no2)cc1	hgDAF12 agonist 10.9, hcDAF12 agonist 8.2 | LXRb hcDAF ctr inactive | hcDAF12 conf 8.3
Cc1ccccc1NC(=O)C(=O)Nc1ccccc1C	hcDAF12 agonist 8.3 | LXRb hcDAF ctr inactive | hcDAF12 conf inactive
Cc1ccc(NC(=O)c2cc3ccccc3o2)cc1Cl	DAX1 inh-1 6.8, hgDAF12 agonist 13, hcDAF12 agonist 8.8 | LXRb hcDAF ctr inactive | hcDAF12 conf 5.9
O=C(Nc1nccs1)C(=O)c1c[nH]c2ccccc12	hcDAF12 agonist 6.5, ssDAF12 agonist 1.8 | LXRb hcDAF ctr inactive | hcDAF12 conf 8.0
CCCC(=O)Nc1ccc(-c2nc3cc(C)ccc3o2)cc1	hgDAF12 agonist 13, DAX1 inh-2 3.9, hcDAF12 agonist 12, ssDAF12 agonist 1.7 | LXRb hcDAF ctr inactive | hcDAF12 conf 8.4
O=C(COc1ccc(S(=O)(=O)N2CCCC2)cc1)NCc1ccco1	none (no result: hgDAF12 agonist, DAX1 inh-2, hcDAF12 agonist, ssDAF12 agonist)
Cc1cccc(-c2nnc(SCC(=O)N3CCOCC3)o2)c1	hcDAF12 agonist 6.8 | LXRb hcDAF ctr inactive | hcDAF12 conf inactive
C/C(C/C(C)=C1/SC(=S)NC1=O)=C1\SC(=S)NC1=O	hcDAF12 agonist 6.8 | LXRb hcDAF ctr inactive | hcDAF12 conf inactive
Cc1ccc(Nc2nc(N/N=C/c3c[nH]c4ccccc34)nc(N3CCOCC3)n2)cc1	hcDAF12 agonist 7.5, ssDAF12 agonist 1.1 | LXRb hcDAF ctr inactive | hcDAF12 conf inactive
Cc1ccc(-c2nc(NCCN(C)C)c3ccccc3n2)cc1	hcDAF12 agonist 13.9 | LXRb hcDAF ctr inactive | hcDAF12 conf 8.7
COc1cc(NC(=O)c2ccc3c(c2)OCO3)c2ncccc2c1	none
CCC(=O)N1CCC1(C)C(=O)Nc1ccc(C)c(C)c1 (stereo not given)	none (no result: DAX1 inh-1)
O=c1c2cc(Cl)ccc2[nH]c(=S)n1Cc1cccs1	hcDAF12 agonist 6.7 | LXRb hcDAF ctr inactive | hcDAF12 conf inactive
CCOC(=O)c1[nH]c2ccccc2c1NC(=S)Nc1ccccc1C	hcDAF12 agonist 10, ssDAF12 agonist 1.1 | LXRb hcDAF ctr inactive | hcDAF12 conf 6.6
NC(=S)Nc1nc2ccccc2s1	hcDAF12 agonist 7.9 | LXRb hcDAF ctr inactive | hcDAF12 conf 7.0
CC(C)N(Cc1cn(Cc2ccccc2)nn1)S(=O)(=O)c1ccc(F)cc1Br	none (no result: DAX1 inh-1)
c1nc(NCC2CCCCO2)c2cc(-c3ccc4c(c3)OCO4)ccc2n1 (stereo not given)	hcDAF12 agonist 6.9 (no result: DAX1 inh-1, DAX1 inh-2) | LXRb hcDAF ctr inactive | hcDAF12 conf inactive
Cc1ccc(-c2nc(NCc3cccnc3)c3ccccc3n2)cc1	hcDAF12 agonist 6.8 | LXRb hcDAF ctr inactive | hcDAF12 conf inactive
Cc1sc(NC(=O)c2ccco2)c(CN2CCCCC2)c1C	none
Clc1ccccc1C=NNc1ccccn1	none
Cc1cc(C(=O)Nc2ccccc2)c2ccccc2n1	none
CC1=NN(c2ccccc2)C(=O)C1N=Nc1ccccc1 (stereo not given)	hcDAF12 agonist 8.0 | LXRb hcDAF ctr inactive | hcDAF12 conf 11
CC(CSC(=O)c1ccccc1)C(=O)N1c2ccccc2CC1C(=O)O (stereo not given)	hcDAF12 agonist 7.5 (no result: DAX1 inh-1) | LXRb hcDAF ctr inactive | hcDAF12 conf inactive
CCCCCCC12Cc3cc(OC)c(OC)cc3C(O1)C1=C(O2)C(C)(C)CCC1=O (stereo not given)	none (no result: DAX1 inh-1)
COc1nc2c(C)cccc2cc1-c1noc(-c2ccco2)n1	hcDAF12 agonist 6.9 | LXRb hcDAF ctr inactive | hcDAF12 conf inactive
COc1ccc(C(=O)Nc2sc(C)c(C)c2CN2CC(C)OC(C)C2)cc1 (stereo not given)	hgDAF12 agonist 11, DAX1 inh-2 3.9, hcDAF12 agonist 8.9 | LXRb hcDAF ctr inactive | hcDAF12 conf inactive
CCOC(=O)c1[nH]c2ccc(Br)cc2c1NC(=O)CNC	hcDAF12 agonist 9.9 | LXRb hcDAF ctr inactive | hcDAF12 conf inactive
CCCc1nc2ccc(Br)cn2c1Cc1ccccc1	none (no result: DAX1 inh-1)
O=C(Cn1cc(SCc2cccc(Cl)c2)c2ccccc21)N1CCOCC1	hcDAF12 agonist 7.8 | LXRb hcDAF ctr inactive | hcDAF12 conf inactive
CCCCN=C(N)NC(=O)c1ccccc1	none (no result: DAX1 inh-1)
CCn1c(=O)n(CC(=O)N2CCOCC2)c(=O)c2ccccc21	none (no result: DAX1 inh-1)
Cc1cccc(C(=O)NNC(=O)/C=C/C(=O)O)c1	hcDAF12 agonist 8.6 | LXRb hcDAF ctr inactive | hcDAF12 conf inactive
